This note sets out measurements from PubChem BioAssay (EPA / NIEHS).

Molecules are shown by their SMILES. Activity calls are given as the source filed them. The calls were made as follows: active = hit-call score of the fitted dose curve at least 0.9, where 1 is the maximum; inactive = score below 0.9.

The nature of this assay: APR_HepG2_CellLoss_24hr: Apredica 24-hour HepG2 Assay for Cell Loss (AID 2282908).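 As to AC50: fit in both directions so a hit may be cell loss or gain.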 To be noted: high-content imaging. The procedure:
APR_HepG2_24hr is a cell-based, multiplexed-readout assay that uses HepG2, a human liver cell line, with measurements taken at 24 hours after chemical dosing in a 384-well plate.APR_HepG2_CellLoss_24hr is one of 10 assay component(s) measured or calculated from the APR_HepG2_24hr assay. It is designed to make measurements of cell number, a form of viability reporter, as detected with fluorescence intensity signals by HCS Fluorescent Imaging technology.Data from the assay component APR_HepG2_CellLoss_24hr was analyzed into 1 assay endpoint. This assay endpoint, APR_HepG2_CellLoss_24hr, was analyzed with bidirectional fitting relative to DMSO as the negative control and baseline of activity. Using a type of viability reporter, measures of all nuclear dna for gain or loss-of-signal activity can be used to understand the viability at the cellular-level. Furthermore, this assay endpoint can be referred to as a secondary readout, because this assay has produced multiple assay endpoints where this one serves a viability function. To generalize the intended target to other relatable targets, this assay endpoint is annotated to the cell cycle intended target family, where the subfamily is proliferation.
Cells were treated with dimethyl sulfoxide (DMSO) as a solvent control at a final concentration of 0.5% v/v or with compounds in DMSO with a resulting final DMSO concentration of 0.5% v/v. Compound treatment was done at concentrations of 0.39, 0.78, 1.56, 3.12, 6.24, 12.5, 25, 50, 100, and 200 uM in duplicate on each plate. Cells were treated with compounds for 1, 24, or 72 hr. Carbonyl […] m-chloro-phenylhydrazone (CCCP) and taxol were used as positive controls for mitochondrial function and cytoskeletal stability, respectively; DMSO served as the negative control for this experiment. Cells were fixed by the direct addition of 50 uL formaldehyde in Hank's Balanced Salt Solution (HBSS) to a final concentration of 3.7%. After incubation in the fixation medium for 30 min at room temperature (293-298 K), cells were rinsed twice with HBSS and treated with cell permeabilization buffer (16 uL of 0.5% Triton X-100) for 10 min at room temperature (293-298 K) before labeling. For mitochondrial membrane potential and mitochondrial measurements, pre-fixed cells were incubated with 50 uL of MitoTracker Red CMXRos (Invitrogen) at a concentration of 250 nM for 30 min before fixation. In the remaining cases, post-fixed cells were labeled by incubation with a multiplexed mixture of primary antibodies in HBSS for 60 min at room temperature (293-298 K) to detect immunoreactivity of c-Jun (1:500), phospho-histone H3 (1:100), phospho-histone H2A.x (1:200), p53 (1:400), alpha-tubulin (1:200) and Hoechst 33342 (2 ug/mL). Cells were labeled for multiplexed imaging on two separate plates: a) Hoechst 33342, MitoTracker Red, phospho-histone H3, and alpha-tubulin, and b) Hoechst 33342, phospho-histone H2A.x, and c-Jun. A final rinse with HBSS (50 uL) was performed before analysis. The primary and secondary antibodies for the proteins were phospho-histone H3 (rabbit anti-phospho-histone H3 and FITC-donkey anti-rabbit IgG), phospho-histone H2A.x (mouse anti-phospho-histone H2A.x and FITC-donkey anti-mouse IgG), c-Jun (rabbit anti-phospho-c-Jun and Cy3-donkey anti-rabbit IgG), p53 (sheep anti-p53 and Cy5-donkey anti-sheep IgG), alpha-tubulin (mouse anti-alpha-tubulin and Cy5-donkey anti-mouse IgG). These antibodies are available as the CellCiphr HepG2 assay kit (Millipore).Digital images of each well were captured using a Cellomics ArrayScan VTI (Thermo Scientific Cellomics) (0.8 NA objective, 0.63x optical coupler, and XF-93 filter set) at 20x magnification. The images were acquired using the autofocus feature of the ArrayScan instrument, which entails the following steps. First, the camera focuses on channel 1 (Hoechst 33342), where nuclei are identified. Second, a Z offset of 1 um is used for capturing mitochondria (MitoTracker Red). […]
As for `C/C=C/C=C/C(=O)O`, the call was inactive. As to `Cc1cc(Cc2ccc(N)c(C)c2)ccc1N`, the molecule was called inactive. With `CCCCCCCC(=O)OC`, the molecule was classed as inactive. With `O=C(NS(=O)(=O)/C=C/c1cccs1)c1ccc(F)cc1Br`, the molecule was called inactive. Regarding `NC=O`, the molecule was called inactive.

On to `CC(C)c1cccc(C(C)C)c1NC(=O)NS(=O)(=O)c1cc(C(C)(C)O)co1`, for which the molecule was classed as inactive.

As for `CO[C@@H]1COCC[C@@H]1N[C@@H]1CC[C@@](C(=O)N2CCc3ncc(C(F)(F)F)cc3C2)(C(C)C)C1`, the molecule was classed as inactive. Turning to `CC(=O)[C@@]1(O)CC[C@H]2[C@@H]3CCC4=CC(=O)CC[C@]4(C)[C@H]3CC[C@@]21C`, the call was inactive.

For orientation: AC50 means the midpoint of the concentration-response curve, whichever way the signal moves. For the molecule `COC(=O)[C@H]1[C@H]2C[C@@H]3c4[nH]c5cc(OC)ccc5c4CCN3C[C@H]2C[C@@H](OC(=O)c2cc(OC)c(OC)c(OC)c2)[C@@H]1OC`, the AC50 was 37.6 µM (active). For the molecule `C#CC(O)C(CC)CCCC` (stereo not given), the call was inactive. Regarding `C=CCc1ccc(OC)c(OC)c1`, the call was inactive. `CCc1nc(N)nc(N)c1-c1ccc(Cl)cc1`: the molecule was called inactive. For the molecule `CCCCOC(=O)CCCCC(=O)OCCCC`, the outcome was inactive. For the molecule `CCCC[C@H]1CN(CC2CCOCC2)C(=O)OC12CCN(C1(C)CCN(C(=O)c3c(C)ncnc3C)CC1)CC2`, the call was inactive.

Take `Cn1cnc2c1c(=O)[nH]c(=O)n2C`: the outcome was inactive. The same measure, in the same setting: the same measure for `CN(C)C(=O)NC1(c2ccccc2)CCN(CC[C@@]2(c3ccc(F)c(F)c3)CN(C(=O)c3ccccc3)CCO2)CC1`: “inactive”; for `CCCCCCCCCCCCCCCCO`: “inactive”. Consider `COc1ccc(C(=O)Nc2nc3ccccc3c(NCc3ccccc3)c2C#N)cc1`, for which the AC50 is 119 µM (active). For the molecule `CCc1cc(C2=C(C(=O)O)N(c3ccccc3C(F)(F)F)S(=O)(=O)c3ccccc32)cc2c1OCO2`, the outcome was inactive. The same measure, in the same setting: the same measure for `C/C=C/c1ccc(OC)cc1`: “inactive”; for `O=C1CCCCC1`: “inactive”. For `O=C1NC(=O)C(c2ccccc2)(c2ccccc2)N1`, the molecule was classed as inactive.

Turning to `NC1CCCCC1`, the molecule was classed as inactive. Take `CCCCC(CC)CO` (stereo not given): the call was inactive. The same measure, in the same setting: the same measure for `c1ccc2occc2c1`: “inactive”. On to `CCCCC(CC)COP(=O)(OCC(CC)CCCC)OCC(CC)CCCC` (stereo not given), for which the AC50 was 37.7 µM (active).

As for `COC(=O)CCCC(=O)OC`, the outcome was inactive. Still for that read-out and setting: to `CC(C)c1cccc(C(C)C)c1` belongs “inactive”; to `CCCCCCC(CCCCCCCCCCC(=O)OCC(COC(C)=O)OC(C)=O)OC(C)=O` (stereo not given), “inactive”; to `N[C@@H](Cc1c[nH]c2ccccc12)C(=O)O`, “inactive”.

Turning to `S=c1[nH]c2ccccc2s1`, the call was inactive. With `O=C(O)CN(CC(=O)O)CC(=O)O`, the result was inactive.

As to `CC(=O)OCC(COC(C)=O)OC(C)=O`, the result was inactive. With `O=C(N[C@@H](c1ccccc1)[C@@H]1CCCCN1)c1cccc(C(F)(F)F)c1Cl`, the AC50 was 21.7 µM (active). Take `CN(C)CCCN(C)CCCN(C)C`: the molecule was classed as inactive. On to `CC(C)OC(=O)C(C)(C)Oc1ccc(C(=O)c2ccc(Cl)cc2)cc1`, for which the call was inactive. On to `Cc1ccc(-c2cc(C(F)(F)F)nn2-c2ccc(S(N)(=O)=O)cc2)cc1`, for which the half-maximal activity concentration (AC50) is 66.7 µM (active). Consider `NC(=Nc1ccccc1)Nc1ccccc1`, for which the molecule was classed as inactive. The same measure, in the same setting: to `O=NO` belongs “inactive”; to `CCCCC(CC)COC(=O)CCCCCCCC(=O)OCC(CC)CCCC` (stereo not given), “inactive”.
